# Experimental data reported in PubChem BioAssay AID2551 (National Center for Advancing Translational Sciences (NCATS), 2010).
# Among all 310,000 compounds or so, about 17,000 (5.5%) were called active. Where a call stands in place of a potency, no number is given. Roughly 11% stayed inconclusive and do not appear here. Calls come from the whole dose curve; as a rule, active = well fitted inhibition curve with a large enough effect; inconclusive = small, poorly fitted or top-dose-only effect, or effect the other way; inactive = no such curve, though single readings can be large or run the other way. Many of the other results were omitted from the sample, so actives are more common in it than they were.
# Target: Nuclear receptor ROR-gamma (Mus musculus) (UniProt P51450)
# Experiment: qHTS for inhibitors of ROR gamma transcriptional activity; note: nearly all actives have a fitted effect of over 60% in size
# Conditions: Drosophila S2 Gal4-RORgamma UAS-luciferase reporter, 20 h; series mostly up to 53.6 µM
# How it was run: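 Drosophila Schneider cells stably carrying a metallothionein-driven Gal4 DBD–ROR gamma fusion and a UAS-Photinus luciferase reporter were exposed to compound for 1 hr, then induced with copper sulfate (700 uM final) for 20 hr at ambient temperature before luminescence reading.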
# Potency is the fitted concentration of half-maximal effect.
# Sequence of Nuclear receptor ROR-gamma (Mus musculus) (P51450 whole entry, looked up): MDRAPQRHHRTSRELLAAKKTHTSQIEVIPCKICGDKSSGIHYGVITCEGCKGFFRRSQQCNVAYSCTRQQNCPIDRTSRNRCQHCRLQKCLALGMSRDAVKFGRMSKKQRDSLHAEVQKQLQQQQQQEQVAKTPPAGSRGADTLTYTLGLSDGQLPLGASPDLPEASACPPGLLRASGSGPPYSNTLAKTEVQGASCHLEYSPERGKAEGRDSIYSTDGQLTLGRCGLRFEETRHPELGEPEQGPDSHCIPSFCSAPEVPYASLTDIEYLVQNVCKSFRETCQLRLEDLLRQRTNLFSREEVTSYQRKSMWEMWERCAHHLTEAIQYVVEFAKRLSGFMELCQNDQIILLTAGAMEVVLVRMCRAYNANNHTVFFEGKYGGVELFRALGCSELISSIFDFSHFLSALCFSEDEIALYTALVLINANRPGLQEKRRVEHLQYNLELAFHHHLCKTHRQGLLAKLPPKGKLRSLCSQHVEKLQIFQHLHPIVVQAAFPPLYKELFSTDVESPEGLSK
SMILES,Potency,"activity change, negative = inhibition"
Cc1ccc2c(c1)N(CC(=O)N1CCC(O)CC1)C(=O)CO2,inactive,–
Cc1ccc(N2C(=O)C3C4C=CC(CC4)C3C2=O)cc1Br (centres undefined),inactive,–
Cc1cc(N2CCN(C)CC2)nc2ccc(NC(=S)N3CCOCC3)cc12,inactive,–
COc1ccc(OC)c(C(O)c2nc3ccccc3n2C)c1 (centres undefined),inactive,–
CN(CC(=O)Nc1ccc(Cl)cc1)C(=O)CNC(=O)c1ccc2ccccc2c1,inactive,–
O=C(Cc1ccc(Br)cc1)NCCN1CCOCC1,inactive,–
COc1cc(Cl)c(C)cc1NC(=O)CN1CCCCCC1,inactive,–
O=C(CCCCCn1c(=S)[nH]c2ccsc2c1=O)NC1CCCCC1,11.2 µM (active),–
CCCCN(CCCC)CCCNC(=O)CN1C(=O)COc2ccc(S(=O)(=O)N3CCC(C)CC3)cc21,inactive,–
N#Cc1c(-c2ccccc2)cc(-c2ccccc2)nc1SCC(=O)O,inactive,–
NC(=O)c1cc2ccccc2o/c1=N/NC(=O)c1cccc(F)c1,inactive,–
O=C(Cc1cccs1)Nc1nnc(C2CC2)s1,inactive,–
CC(=O)c1cccc(NC(=O)C2COc3ccccc3O2)c1 (centres undefined),–,-30.8% [at 1.91 µM] (inactive)
COc1cc(CC(=O)N2CCC(n3nccc3NC(=O)C3CC3)CC2)cc(OC)c1OC,inactive,–
C=CC(COCc1ccccc1)N(Cc1ccccc1)S(=O)(=O)c1ccccc1Br (centres undefined),7.94 µM (active),–
Cc1cnc(NC(=O)CSc2c(Cl)cccc2Cl)s1,inactive,–
O=C(NCCS(=O)(=O)N1CCN(c2ccccc2F)CC1)c1ccc(Br)o1,inactive,–
O=C(c1ccc(Br)o1)N1CCN(CCOc2ccccc2)CC1,inactive,–
CCn1c(NCCc2ccc(OC)c(OC)c2)nc2c1c(=O)n(C)c(=O)n2C,inactive,–
COc1cc(C(=S)N2CCOCC2)cc(OC)c1OC(=O)c1ccc([N+](=O)[O-])cc1[N+](=O)[O-],–,-8.5% [at 1.91 µM] (inactive)
Cn1c(-c2ccc(F)cc2)cnc1SCC(=O)NNC(=O)Cc1ccccc1,inactive,–
CCNC(=O)CC1C(=O)N(c2ccc(OC)cc2)C(=O)N1CCOC (centres undefined),inactive,–
Cc1ccc(/C=N/NC(=O)Cn2nc(C)c(Br)c2C)o1,inactive,–

SMILES,Potency,"activity change, negative = inhibition"
O=C(Nc1ccc(Cl)cn1)c1cnn2cccnc12,inactive,–
O=C(N/N=C/c1ccc2c(c1)OCO2)C(=O)N1CCCC1,inactive,–
Cn1c(COc2ccc(Cl)cc2)nc2ccccc2c1=O,inactive,–
O=C(COc1ccc([N+](=O)[O-])cc1)Nc1ccc(N2CCCC2)cc1,inactive,–
Clc1ccc(-c2cc(-c3ccccn3)on2)c(Cl)c1,3.98 µM (active),–
COC(=O)c1ccccc1NC(=O)CSc1nc2c(c(=O)[nH]1)CCC2,inactive,–
COC(=O)C1=C(C)N(C)C(=S)NC1c1cc(OC)ccc1OC (centres undefined),15.8 µM (active),–
COc1ccc(C)cc1Nc1nc(-c2c(C)[nH]c3ccccc23)cs1,inactive,–
CC(=O)Nc1ccc(S(=O)(=O)Oc2ccc(/C=N/N=C3/NC(=O)C(CC(=O)O)S3)cc2)cc1 (centres undefined),inactive,–
Cc1ccc(SCCSc2ncccn2)cc1,inactive,–
CC1C(=O)C(C)C(c2ccc(O)cc2)NC1c1ccc(O)cc1 (centres undefined),inactive,–
Cc1ccc(/C=N/NC(=O)CSc2ccccn2)o1,inactive,–
Cc1nnsc1C(=O)N/N=C/c1cccc(C(F)(F)F)c1,inactive,–
CC(C(=O)Nc1ccc(O)c(C(=O)O)c1)N1C(=O)/C(=C/c2cccs2)SC1=S (centres undefined),inactive,–
O=C(c1ccccc1F)N(Cc1ccccc1)Cc1ccccc1,inactive,–
CC(=O)Nc1ccc(/C=N/Nc2ccc(C(=O)c3c(C)cc4ccccn34)cc2[N+](=O)[O-])cc1,inactive,–
C=CCNC(=S)NNC(=O)c1ccc(Br)o1,2 µM (active),–
COCC1CCN(C(=O)C2CCC(=O)N(CC3CCCCC3)C2)CC1 (centres undefined),inactive,–
COc1ccc(C(C)NC(=S)NC2CCCCC2)cc1OC (centres undefined),11.2 µM (active),–
CCN(CC)CCn1c(=S)[nH]c2ncccc2c1=O,inactive,–
Cc1ccc(C(=O)NC(=S)NCc2cccnc2)cc1,inactive,–
COc1ccc(CNC(=O)C2CCN(C(=O)c3ccccc3)CC2)cc1,inactive,–
O=S(=O)(c1ccc(Br)cc1)c1nc(-c2ccccc2)oc1N1CCOCC1,inactive,–

SMILES,Potency,"activity change, negative = inhibition"
Cc1ccsc1C(=O)OCC(=O)c1cc(C)n(CC2CCCO2)c1C (centres undefined),3.98 µM (active),–
O=C(N/N=C/C=C/c1ccco1)c1cccs1,5.01 µM (active),–
C/C(=N\O)C1(C)N(O)C(C)(C)C(c2ccc(Br)cc2)=[N+]1[O-] (centres undefined),inactive,–
O=C(NCc1ccccc1)c1onc(CSc2nc3ccccc3[nH]2)c1C(=O)NCc1ccccc1,inactive,–
O=C(/C=C/Sc1ncn[nH]1)c1ccc(Cl)cc1,4.47 µM (active),–
CC(NC(=O)c1cc2cc(Cl)ccc2oc1=N)c1ccccc1 (centres undefined),inactive,–
CCOc1ccc(NC(=O)C2CCN(C(=O)N3CCOc4ccccc43)CC2)cc1,inactive,–
Cc1ccccc1C(=O)OC1OC(=O)C(Cl)=C1Nc1ccccc1 (centres undefined),11.2 µM (active),–
COc1cc(CCC(=O)N2CCN(c3ccccc3Cl)CC2)cc(OC)c1OC,inactive,–
Cc1nnnn1/C(=C\c1ccccc1)C(=O)OCC(=O)N1CC2(C)CC1CC(C)(C)C2 (centres undefined),5.01 µM (active),–
COc1ccc(-c2nn(-c3ccccc3)cc2/C=N/Nc2ccccn2)cc1OC,7.08 µM (active),–
Cc1ccc(CN(Cc2cccnc2)C(=S)Nc2cccc(Cl)c2C)cc1,3.98 µM (active),–
COc1cc(NC(=O)CN2C(=O)NC(C)(c3ccc(OC(F)F)cc3)C2=O)cc(OC)c1OC (centres undefined),inactive,–
O=C1N/C(=N\N=C\c2ccco2)SC1Cc1ccc(F)cc1 (centres undefined),1 µM (active),–
CN1CCN(S(=O)(=O)c2ccc(NC(=S)NC(=O)C3CC3)cc2)CC1,inactive,–
COc1ccc(-c2nc3ccccc3c(=O)n2CCc2ccc(O)cc2)cc1,inactive,–
COc1ccc(CNC(=O)C2CCN(S(=O)(=O)c3ccc(SC)cc3)CC2)cc1,inactive,–
COC(=O)C1=CN(Cc2ccc(OC)cc2)C=C(C(=O)OC)C1c1ccc(O)c(OC)c1,inactive,–
C/C(=N\Nc1nc2ccccc2[nH]1)c1cccs1,10 µM (active),–
Cc1occc1C(=O)Nc1nnc(C2CCCCC2)s1,–,0% [at 10 µM] (inactive)
O=S1(=O)N=C(N(CCO)/N=C/c2ccccc2F)c2ccccc21,inactive,–
CCOC(=O)c1c(C)nc(-c2ccccc2)nc1NC(=O)C(C)C,inactive,–
Cn1c(=O)c(=O)n(C)c2cc(S(=O)(=O)CCC(=O)N3CCCCC3)ccc21,inactive,–
